From PubChem BioAssay
VDR inh: inhibitors of human vitamin D receptor | VDR-SRC2-3 peptide fluorescence polarization, 2 h | Potency, µM, for inactives: max response, negative = inhibition, hits mostly inhibitors | 400,000 compounds, 0.93% hits | AID 504847
Target sequence (P11473 whole entry, looked up): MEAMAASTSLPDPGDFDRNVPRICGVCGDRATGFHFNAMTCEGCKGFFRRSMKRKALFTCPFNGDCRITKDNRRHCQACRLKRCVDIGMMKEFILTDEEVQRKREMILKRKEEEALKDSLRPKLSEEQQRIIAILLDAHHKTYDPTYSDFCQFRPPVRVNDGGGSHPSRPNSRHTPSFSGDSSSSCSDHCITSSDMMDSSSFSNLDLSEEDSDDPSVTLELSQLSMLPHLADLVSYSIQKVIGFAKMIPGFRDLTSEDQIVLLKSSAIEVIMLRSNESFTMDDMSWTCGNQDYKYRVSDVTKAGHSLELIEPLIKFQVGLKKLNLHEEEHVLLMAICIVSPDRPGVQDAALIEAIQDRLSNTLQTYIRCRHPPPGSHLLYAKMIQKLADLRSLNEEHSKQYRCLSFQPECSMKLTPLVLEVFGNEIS
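VDR–SRC2-3 interaction, FP format. Cmpds 23 nl via pintool, brief spin, 2 h ambient incubation.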
Tau FP inhib: tau fibrillization inhibition (FP) | K18 P301L tau heparin fibrillization, Alexa594 FP, 6 h | Potency, µM (top dose mostly 57.7 µM), for inactives: at the highest dose activity, negative = inhibition, most hits filed as inhibitors | 280,000 compounds, 0.39% hits; note: nearly all actives have a fitted effect of over 55% in size
Target sequence (P10636 561-689 P618L limits assumed): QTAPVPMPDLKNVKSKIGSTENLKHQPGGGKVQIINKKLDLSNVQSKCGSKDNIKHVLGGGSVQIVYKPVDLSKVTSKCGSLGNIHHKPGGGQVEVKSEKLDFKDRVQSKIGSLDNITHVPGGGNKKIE
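Steps: dispense K18 P301L tau (15 uM plus 0.24 uM Alexa 594 tracer, final) in pH 7 sodium acetate; add compound; add heparin (20 uM final); incubate 6 hr, 37 C; add ThT (30 uM final); after 1 hr ambient, read FP.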
Tau fluor cs: counter-screen for tau fibril formation inhibitors. 280,000 compounds, 0.93% hits. Potency, µM (highest dose often 57.7 µM), inactives show top-dose activity change, negative = decrease. tau K18 P301L Alexa594 fluorescence, heparin fibrillization; note: nearly all actives have a fitted effect of over 55% in size
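Human K18 P301L tau (15 uM unlabeled plus 0.24 uM Alexa 594-labeled, final) in 100 mM sodium acetate pH 7 was mixed with compound and 20 uM heparin and incubated 6 hr at 37 C.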
PLK1 PBD inh: inhibitors of human PLK1 polo-box domain binding; Plk1 PBD binding of FITC phosphopeptide, fluorescence polarization; AID 720504; Potency, µM, without a hit: max response, negative = inhibition, most hits filed as inhibitors; P53350; 360,000 compounds, 2.8% hits; note: series mostly up to about 57 µM; nearly all actives have a fitted effect of over 65% in size
Sfp PPTase inh: Sfp phosphopantetheinyl transferase inhibition; Q9F4F7; Biochemical Sfp PPTase activity, qHTS; Potency, µM, for the others: largest response in the series, negative = inhibition, usual class: inhibitors; 310,000 compounds, 3.5% hits;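 note: the enzyme is Sfp with the accession as filed and its product quenches rhodamine fluorescence; 0% = enzyme reaction without inhibitor and -100% = no enzyme wells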
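Compounds were incubated with enzyme (final 15 nM) for 15 min at room temperature before substrate addition started the reaction. Fluorescence at 525 nm excitation, 598 nm emission was recorded immediately and after 30 minutes.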
Tau fibril ThT: blocks human tau fibril formation measured by thioflavin T. Potency, µM (highest dose often 57.4 µM), for inactives: at the top dose activity, negative = inhibition, hits mostly inhibitors. AID 1460. recombinant tau K18 P301L (four-repeat tau fragment), heparin-induced fibrillization, ThT fluorescence. 270,000 compounds, 2.1% hits; note: nearly all actives have a fitted effect of over 55% in size
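Tau K18 P301L fragment (15 uM unlabeled plus 0.24 uM Alexa 594-labeled) in 100 mM sodium acetate pH 7 with compound, fibrillization induced by 20 uM heparin for 6 hr at 37 C. Thioflavin T (30 uM) added, fluorescence read after 1 hr (ex 450, em 510 nm).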
* hit, by the source's call; ? = inconclusive; · = no result given; [ ] = remark or other dose. The list is not random: actives were taken first. Their share in the collection is about 6%. Calls come from the whole dose curve; as a rule, active = well fitted curve in the direction sought with a large enough effect; inconclusive = small, poorly fitted or top-dose-only effect, or another doubt; inactive = no such curve, though single readings can be large; an effect the other way counts as inactive or inconclusive. Unless noted, % is set by controls: 0 for no effect and ±100 for the full control effect; potency is the fitted concentration of half-maximal effect.

SMILES | VDR inh | Tau FP inhib | Tau fluor cs | PLK1 PBD inh | Sfp PPTase inh | Tau fibril ThT
Nc1nc(O)c(Sc2ccccc2[N+](=O)[O-])c(=O)[nH]1 | -10% | · | · | 12µM* | -7% | ·
CC(=O)C1C(=O)c2c(cccc2[N+](=O)[O-])C1=Nc1cccc(Cl)c1 (stereo not drawn) | 9% | 3% | ? | -10% | 56µM* | ?
CCCCN1C(=O)/C(=C/C=C2\Oc3ccccc3N2CC)SC1=S | 12% | -14% | -14% | 52% | -26% | ?
Cc1ccccc1NC(=O)C1C2/C=C\CCCCC21 (stereo not drawn) | -10% | -4% | 3% | -4% | 5% | 1%
O=C(O)CCc1c(C(=O)O)[nH]c2cc(Cl)cc(Cl)c12 | -21% | · | · | · | 11% | ·
CC1CC(C)CN(CCOCCSc2ccccc2)C1 (stereo not drawn) | -9% | -5% | -6% | 2% | -20% | -3%
CC(C)(C)c1cc(CCC(=O)NCc2cccnc2)cc(C(C)(C)C)c1O | 15% | · | · | -4% | 22µM* | ·
CC(=O)Nc1ncc(N=Nc2cccc(C(F)(F)F)c2)s1 | -11% | · | · | -24% | 17% | ·
O=C(CCCN1C(=O)/C(=C/c2cccs2)SC1=S)Nc1ccccn1 | -19% | 3% | -6% | 19µM* | ? | 3%
O=[N+]([O-])c1ccc(O)c(/C=N/Nc2nc3ccccc3[nH]2)c1 | -9% | 5% | ? | -5% | 12% | 8.9µM*
CCCCNC(=O)n1c(SC)nc2ccccc21 | -6% | -5% | -10% | ? | -8% | -8%
CCOC(=O)c1cc(S(=O)(=O)Nc2ccccc2)[nH]n1 | 20% | -3% | 2% | · | · | 7%
Oc1ccccc1-c1nnc(COc2ccc(Cl)cc2Cl)o1 | 79µM* | 1% | -19% | 27µM* | -5% | ?
N/C(=N\OC(=O)COc1ccc2ccccc2c1Br)c1ccccn1 | -6% | -8% | ? | -4% | 56µM* | ?
CCOC(=O)c1ccc(-n2c(N)c(C(=O)NCc3ccco3)sc2=S)cc1 | ? | 0% | -22% | 24µM* | 35µM* | ?
CCOc1ccc(NC(=O)Cn2c(=O)c(CNc3ccc(OC)cc3)cc3ccc(OC)cc32)cc1 | 4% | ? | 20µM*[quencher] | · | · | ?
CC1=NN(c2ccccc2)C(=O)C1=Cc1ccccc1 | · | · | · | 4.7µM* | · | ·
O=C(c1ccco1)N(CCC(c1ccccc1)c1ccco1)Cc1ccccc1 (stereo not drawn) | -18% | -13% | -3% | ? | 50µM* | ?
CCc1cc(=S)n2c([nH]c3ccccc32)c1C#N | ? | -11% | ? | ? | 45µM* | ?
CC1Cc2cc(/C(O)=C3/C(=O)C(=O)N(CCCn4ccnc4)C3c3ccco3)ccc2O1 (stereo not drawn) | -1% | 3% | 5% | -6% | -2% | -4%
O=c1[nH]cc(S(=O)(=O)c2ccccc2)[nH]1 | -30% | -1% | 11% | 30µM* | 15% | 8%
CC(C)N1C(=O)/C(=C/c2nc3ccccc3c(=O)n2-c2ccccc2)c2ccccc21 | 71µM* | 1% | -10% | -10% | -9% | ?
O=C(CN1C(=O)NC2(CCCC2)C1=O)Nc1nc(-c2ccccc2)cs1 | -4% | · | · | 2% | · | ·
COc1cccc(/C=N/Nc2nc3ccccc3[nH]2)c1O | -9% | 13% | -30% | 3% | -9% | ?
Cc1ccc(NC(=O)c2nc(S(C)(=O)=O)ncc2N(Cc2ccco2)Cc2ccco2)cc1 | 9% | -8% | -19% | · | · | -7%
SMILES | VDR inh | Tau FP inhib | Tau fluor cs | PLK1 PBD inh | Sfp PPTase inh | Tau fibril ThT
CCn1c(N)c(C(=O)NCc2ccco2)sc1=S | -28% | 5% | -8% | 24µM* | 22µM* | -10%
Cc1ccc(C(=O)Nc2sc(C)c(C)c2C(=O)c2ccccc2)cc1 | 45µM* | -4% | -17% | 3µM* | 20µM* | ?
CC(C)CCNC(=O)N1CCN(S(=O)(=O)c2ccc3c(ccn3C)c2)CC1 | 7% | -6% | -7% | · | · | -1%
CCOC(=O)C1=C(C)N(C)C(=O)NC1c1cc2c(cc1[N+](=O)[O-])OCO2 (stereo not drawn) | 3% | -12% | -19% | 0% | 50µM* | ?
Cc1cc(C(=O)N/N=C/c2ccc(O)c(O)c2O)c(C)n1-c1ccccc1 | -21% | 8% | -3% | 6.7µM* | 8.9µM* | 3%
CCN1CCN(c2nc3c(S(=O)(=O)c4ccc(Br)cc4)nnn3c3ccsc23)CC1 | 9% | -17% | -19% | · | · | -11%
O=C(c1ccccc1)N1CCN(Cc2cccc(Oc3ccccc3)c2)CC1 | ? | 6% | -4% | 24µM* | -14% | -15%
CC[C@H](C)[C@H](NC(=O)[C@H](Cc1ccc(O)cc1)NC(=O)CNC(=O)[C@@H]1CCCN1C(=O)[C@H](CC(=O)O)NC(=O)[C@@H](N)CS)C(=O)NCC(=O)N[C@@H](CO)C(=O)N[C@@H](CCCN=C(N)N)C(N)=O | -1% | · | · | · | -2% | ·
COc1ccc(Nc2nc(N)c3cc(OC)c(OC)cc3n2)cc1 | 8% | ? | 11µM*[quencher] | · | · | ?
COc1ccc(C2/C=C\CN(C(=O)c3ccc(C)cc3)C(C)C(=O)N2Cc2ccc(F)cc2)cc1 (stereo not drawn) | -3% | · | · | · | -1% | ·
CCN(CC)c1ccc(C(=O)O)cc1 | -16% | -21% | -16% | -7% | 0% | -9%
COc1ccccc1C(=O)N/C(=C/c1cccc([N+](=O)[O-])c1)C(=O)Nc1cccc(C(=O)O)c1 | ? | 9% | -3% | 30µM* | -8% | -11%
COc1cc2[nH]c(=S)nc(NCCc3ccc(C)cc3)c2cc1OC | -7% | ? | -16% | 30µM* | 10% | ?
O=Cc1ccc(-c2ccccc2OC(F)(F)F)o1 | 3% | -6% | -9% | 0% | 4% | -7%
